Reference: PubChem BioAssay (NCATS)
Values without a mark were called inactive. Inconclusive results are not listed. The source made the active and inactive calls. Unless noted, the call rests on the fitted dose curve; in most records, active means well fitted curve in either direction with a large enough effect (not every such curve was filed as active); inconclusive means small, poorly fitted or top-dose-only effect, or another doubt; inactive means flat fitted curve, though single readings scatter.

Key:
[1] = AP1 Signaling Pathway (AID 357); conditions: ME-180 AP-1-bla reporter, EGF-induced, beta-lactamase ratio, 5 h; at 17.2 µM (top of the series) unless noted;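 further: ME-180 reporter cells stimulated with EGF at its EC50 level; on the % scale 0 is the no-effect control and ±100 the full control effect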
How it was run: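 Beta-lactamase reporter under AP-1 response element, ME-180 background. Stimulus: EC50 EGF. Compound exposure 5 h, 37 °C. Detection: CCF4, 2.5 h RT, 460/530 nm. Values: AC50 from titration.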

[2] = NFAT Signaling Pathway (AID 444); conditions: Jurkat NFAT-bla M1, carbachol, beta-lactamase ratio, 5 h; at 17.2 µM (top of the series) unless noted;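 further: carbachol stimulus at about its EC50 of 1 µM final; on the % scale 0 is the no-effect control and ±100 the full control effect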
How it was run: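 Jurkat cells with NFAT-driven β-lactamase reporter and co-expressed M1 receptor, stimulated with carbachol (final 1 uM, ~EC50), compound titration, 5 h at 37 °C. CCF4 loaded 1 h at RT; 460/530 nm ratio gave %activity and AC50.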

[3] = Stat Signaling Pathway (AID 446); conditions: ME-180 SIE beta-lactamase reporter, IL-6 stimulated, 5 h; at 17.2 µM (top of the series) unless noted;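 further: ME-180 cervical cancer cells given 40 pM IL-6 alongside compound; SIE-controlled beta-lactamase reporter measured as 460/530 nm FRET emission ratio; on the % scale 0 is the no-effect control and ±100 the full control effect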
How it was run: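 ME-180 SIE-bla cells; overnight plating; cpd + IL-6 40 pM, 5 h, 37 C; LiveBLAzer 2.5 h RT; 460/530 nm emission ratio. Normalized to 300 pM IL-6 and 125 nM JAK inhibitor controls.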

[4] = molecular target: Glucocorticoid receptor (Homo sapiens) (UniProt P04150); assay: GR-GFP Redistribution (AID 450;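 active means compounds whose dose series gives a full or clear partial fitted curve of increased nuclear translocation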; further: potency means the concentration at half of the fitted maximal effect); conditions: U2OS GR-GFP nuclear translocation, laser cytometry, 2 h; series mostly up to 20.6 µM
[5] = molecular target: Mitogen-activated protein kinase 10 (Mus musculus) (UniProt Q61831); assay: JNK3 AlphaScreen Assay (AID 530); conditions: JNK3 lysate, c-Jun phosphorylation; series mostly up to 57.1 µM;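 further: kinase came from lysate of stimulated human HepG2 cells; signal reports phosphorylation of biotinylated GST-cJun 1-79 at Ser73 with 10 µM ATP; on the % scale 0 is the no-effect control and ±100 the full control effect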
How it was run: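 qHTS format: compounds tested as titrations against IL-1beta/TNF-alpha-activated HepG2 lysate JNK3 with biotin-GST-cJun substrate and 10 uM ATP at room temperature. Loss of anti-phospho-cJun AlphaScreen signal indicates inhibition.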

[6] = molecular target: 3',5'-cyclic-AMP phosphodiesterase 4B (Homo sapiens) (UniProt Q07343); assay: qHTS Assay for Inhibitors of PDE-IV (AID 607; active means well fitted activation curve with a large enough effect in the main read-out, with a control signal flat, not every such curve was filed as active; further: % of control where 0% means no effect); conditions: HEK293 ACTOne CNG channel cells, membrane potential fluorescence; series mostly up to 22.9 µM
How it was run: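 ACTOne HEK293 cells carry a modified cAMP-gated CNG channel and express endogenous PDE4; plated 1000 cells/well, compounds up to 22.9 uM final. Membrane-potential dye fluorescence (ex 535/em 590) was read; parental cells received 10 uM forskolin + 100 uM RO 20-1724.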

[7] = qHTS Assay for Identification of Small Molecule Agonists for Hypoxia Response Element Signaling Pathway (AID 914; active means well fitted activation curve with a large enough effect in the signal ratio, with a control signal flat, not every such curve was filed as active; the % refers to the signal ratio; further: potency means the concentration at half of the fitted maximal effect; on activation: % of control where 0% means no effect); conditions: ME-180 (cervical carcinoma) HRE-bla reporter, beta-lactamase ratio, CoCl2, 17 h; activation: stronger effect = higher value
How it was run: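 AC50 values come from titration-series %Activity, taken as the 460/530nm ratio of CCF4 fluorescence (excitation 405nm). CellSensor HRE-bla ME-180 cells were treated 17 hours at 37 C with compound plus an EC50 level of CoCl2.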

[8] = molecular target: Glucocorticoid receptor (Homo sapiens) (UniProt P04150); assay: GR-EFC Redistribution (AID 451; calls by dose curve; further: potency means the concentration at half of the fitted maximal effect); conditions: CHO-K1 GR-EFC translocation, beta-gal luminescence, 2 h
How it was run: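 CHO-K1 cells expressing nuclear EA and GR-ED fragments of b-gal; compounds titrated up to 46 uM final, 2 h at 37 C. GR nuclear translocation read as complemented b-gal luminescence after 1 h RT detection.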

[9] = molecular target: Cytochrome P450 3A4 (Homo sapiens) (UniProt P08684); assay: qHTS Assay for Activators of Cytochrome P450 3A4 (AID 885; active means well fitted curve in the direction sought with a large enough effect; an effect the other way counts as inactive or inconclusive; further: nearly all actives have a fitted effect of over 65% in size); conditions: recombinant CYP3A4, Luciferin-PPXE luminescence, 60 min; series mostly up to 57.1 µM
How it was run: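 20nM CYP3A4 + 25uM Luciferin-PPXE (=KM), 200mM KPO4; cpd 10 min RT; NADPH regen, 60 min RT; stop w/ detection buffer, 20 min; luminescence. Normalized to 57 uM ketoconazole.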

[10] = molecular target: Guanine nucleotide-binding protein G(i) subunit alpha-1 (Homo sapiens) (UniProt P63096); assay: qHTS Assay for Inhibitors of RGS12 GoLoco Motif Activity (Green Fluorophore) (AID 879; active means well fitted curve in the direction sought with a large enough effect; an effect the other way counts as inactive or inconclusive;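 further: 0% = labeled peptide with Gαi1 and full inhibition = labeled peptide alone without protein; negative values mean loss of peptide binding seen as reduced polarization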); conditions: Galphai1/FITC-RGS12 GoLoco peptide, fluorescence polarization; series mostly up to 57.1 µM
How it was run: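 Fluorescence polarization assay: 50 nM Gαi1 with 10 nM FITC-labeled RGS12 GoLoco peptide in 10 mM Tris pH 7.5, 150 mM NaCl, 0.1 mM GDP, 0.05% NP40, 10 min at room temperature with compound.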

[11] = qHTS Assay for Identification of Small Molecule Agonists for Thrombopoietin (TPO) Signaling Pathway (AID 917; active means well fitted curve in the direction sought with a large enough effect; an effect the other way counts as inactive or inconclusive; further: on the % scale 0 is the no-effect control and ±100 the full control effect); conditions: TPO signaling pathway reporter cells, agonist qHTS, stimulated with TPO at its EC50; series mostly up to 38.5 µM
How it was run: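 We measured Glycoprotein IIb promoter–luciferase output in IL-3-starved Ba/F3 murine cells expressing the human TPO receptor after 24 hrs at 37 C with compounds and 26 pM TPO.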

[12] = molecular target: Pyruvate kinase (Leishmania mexicana) (UniProt Q27686); assay: qHTS Validation Assay for Inhibitors of Leishmania Mexicana Pyruvate Kinase (AID 945; active means well fitted curve in the direction sought with a large enough effect; an effect the other way counts as inactive or inconclusive;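 further: 0% = DMSO only neutral control wells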); conditions: purified L. mexicana pyruvate kinase, enzyme activity, E451W mutant enzyme; series mostly up to 57.5 µM
How it was run: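 Purified LmPYK (E451W mutant, 0.2 nM) was incubated 1 h at room temperature with 0.5 mM PEP and 0.1 mM ADP in 50 mM imidazole pH 7.2, 50 mM KCl, 7 mM MgCl2; ATP formed was read by PKLight luminescence, normalized to DMSO wells.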

[13] = molecular target: Pyruvate kinase PKM (Homo sapiens) (UniProt P14618); assay: qHTS Assay for Activators of Human Muscle Pyruvate Kinase (AID 954; active means well fitted curve in the direction sought with a large enough effect, not every such curve was filed as active;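 further: 0% = uninhibited enzyme and -100% = no enzyme or full thiadiazolimine inhibition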); conditions: purified human muscle pyruvate kinase, luciferase-coupled luminescence, 1 h; series mostly up to 57.5 µM
How it was run: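 Luminescence from a luciferase ATP-detection/stop reagent reported PKM2 activity. Reactions contained 0.1 nM purified human enzyme, 0.5 mM PEP, 0.1 mM ADP and 7 mM MgCl2 at pH 7.2, run 1 h at RT.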

[14] = molecular target: Alpha-galactosidase A (Homo sapiens) (UniProt P06280); assay: Counterscreen for Glucocerebrosidase Inhibitors: qHTS Assay for Human alpha-Galactosidase at pH 4.5 (AID 992; active means well fitted curve in the direction sought with a large enough effect; an effect the other way counts as inactive or inconclusive; further: 0% is about no effect); conditions: purified enzyme, fluorogenic substrate; series mostly up to 76.9 µM
How it was run: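 Enzyme at 2 nM final was combined with compound (0.7 nM to 77 uM) and 80 uM 4-methylumbelliferyl alpha-D-galactopyranoside in 50 mM citric acid, 0.005% Tween-20, pH 4.5. After 20 min at room temperature, fluorescence was read (Ex 365/Em 440 nm); AC50 came from Hill fits.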

Glucocorticoid receptor (Homo sapiens), sequence (P04150 whole entry, looked up, the tested form may be a part): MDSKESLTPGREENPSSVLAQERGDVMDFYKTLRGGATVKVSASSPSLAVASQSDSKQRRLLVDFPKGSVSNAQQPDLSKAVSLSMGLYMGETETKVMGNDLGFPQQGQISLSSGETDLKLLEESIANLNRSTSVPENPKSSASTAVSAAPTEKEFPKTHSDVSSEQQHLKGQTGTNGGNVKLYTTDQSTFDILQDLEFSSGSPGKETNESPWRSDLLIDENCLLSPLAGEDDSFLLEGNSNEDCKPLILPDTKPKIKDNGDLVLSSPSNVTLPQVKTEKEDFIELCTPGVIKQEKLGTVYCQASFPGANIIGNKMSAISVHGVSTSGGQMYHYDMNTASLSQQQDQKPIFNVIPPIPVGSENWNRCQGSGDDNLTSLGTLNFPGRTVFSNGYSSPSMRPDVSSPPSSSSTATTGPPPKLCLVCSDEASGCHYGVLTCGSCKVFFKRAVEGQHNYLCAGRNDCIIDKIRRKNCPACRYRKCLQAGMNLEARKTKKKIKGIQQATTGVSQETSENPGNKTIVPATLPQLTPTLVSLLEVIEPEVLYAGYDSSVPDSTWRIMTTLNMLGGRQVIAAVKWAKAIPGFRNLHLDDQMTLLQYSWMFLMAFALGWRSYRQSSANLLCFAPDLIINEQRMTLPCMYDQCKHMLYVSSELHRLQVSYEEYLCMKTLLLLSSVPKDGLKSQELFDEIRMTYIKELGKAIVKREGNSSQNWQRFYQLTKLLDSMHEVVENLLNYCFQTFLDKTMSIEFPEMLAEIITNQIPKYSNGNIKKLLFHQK
3',5'-cyclic-AMP phosphodiesterase 4B (Homo sapiens), sequence (Q07343 whole entry, looked up): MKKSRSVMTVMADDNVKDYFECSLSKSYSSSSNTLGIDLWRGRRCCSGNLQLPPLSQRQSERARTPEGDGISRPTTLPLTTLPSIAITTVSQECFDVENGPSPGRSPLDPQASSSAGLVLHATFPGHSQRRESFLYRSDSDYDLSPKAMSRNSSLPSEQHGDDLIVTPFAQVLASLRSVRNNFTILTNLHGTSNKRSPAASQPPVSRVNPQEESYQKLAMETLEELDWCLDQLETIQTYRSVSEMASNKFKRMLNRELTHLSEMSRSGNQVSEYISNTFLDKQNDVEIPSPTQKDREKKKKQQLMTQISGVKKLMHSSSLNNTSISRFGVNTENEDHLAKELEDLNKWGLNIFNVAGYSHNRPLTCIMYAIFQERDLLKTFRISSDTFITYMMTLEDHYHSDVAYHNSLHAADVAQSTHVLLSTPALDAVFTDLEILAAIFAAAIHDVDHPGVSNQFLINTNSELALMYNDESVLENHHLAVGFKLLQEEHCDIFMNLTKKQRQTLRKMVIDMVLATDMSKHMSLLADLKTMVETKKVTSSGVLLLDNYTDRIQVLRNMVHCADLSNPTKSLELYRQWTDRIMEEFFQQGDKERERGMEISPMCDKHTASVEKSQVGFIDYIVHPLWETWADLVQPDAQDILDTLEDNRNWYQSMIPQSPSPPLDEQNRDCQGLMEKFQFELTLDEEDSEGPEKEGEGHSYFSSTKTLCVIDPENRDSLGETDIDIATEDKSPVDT
Guanine nucleotide-binding protein G(i) subunit alpha-1 (Homo sapiens), sequence (P63096 whole entry, looked up): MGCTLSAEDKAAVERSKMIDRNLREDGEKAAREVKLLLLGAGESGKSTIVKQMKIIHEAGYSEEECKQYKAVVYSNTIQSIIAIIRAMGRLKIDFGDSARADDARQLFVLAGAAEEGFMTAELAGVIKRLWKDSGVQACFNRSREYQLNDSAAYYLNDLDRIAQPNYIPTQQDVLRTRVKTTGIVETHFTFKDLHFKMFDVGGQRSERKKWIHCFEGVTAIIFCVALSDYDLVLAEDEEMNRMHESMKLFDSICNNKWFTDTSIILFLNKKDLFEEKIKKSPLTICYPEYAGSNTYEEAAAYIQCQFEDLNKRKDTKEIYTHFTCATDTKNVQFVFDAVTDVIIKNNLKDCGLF
Pyruvate kinase PKM (Homo sapiens), sequence (P14618 whole entry, looked up): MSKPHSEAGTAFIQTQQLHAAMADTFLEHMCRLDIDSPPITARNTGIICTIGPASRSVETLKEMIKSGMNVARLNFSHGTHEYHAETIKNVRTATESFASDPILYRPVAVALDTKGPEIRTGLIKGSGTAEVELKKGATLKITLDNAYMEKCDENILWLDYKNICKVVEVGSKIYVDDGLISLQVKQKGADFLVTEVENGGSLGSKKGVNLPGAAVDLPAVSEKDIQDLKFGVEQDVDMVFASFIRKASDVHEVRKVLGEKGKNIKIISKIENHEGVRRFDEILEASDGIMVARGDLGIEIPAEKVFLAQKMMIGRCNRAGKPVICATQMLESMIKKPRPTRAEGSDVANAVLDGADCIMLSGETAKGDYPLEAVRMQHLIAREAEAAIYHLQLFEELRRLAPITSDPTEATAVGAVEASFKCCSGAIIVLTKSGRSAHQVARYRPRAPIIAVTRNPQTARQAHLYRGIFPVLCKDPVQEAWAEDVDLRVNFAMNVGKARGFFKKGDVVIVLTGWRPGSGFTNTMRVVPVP
Alpha-galactosidase A (Homo sapiens), sequence (P06280 whole entry, looked up): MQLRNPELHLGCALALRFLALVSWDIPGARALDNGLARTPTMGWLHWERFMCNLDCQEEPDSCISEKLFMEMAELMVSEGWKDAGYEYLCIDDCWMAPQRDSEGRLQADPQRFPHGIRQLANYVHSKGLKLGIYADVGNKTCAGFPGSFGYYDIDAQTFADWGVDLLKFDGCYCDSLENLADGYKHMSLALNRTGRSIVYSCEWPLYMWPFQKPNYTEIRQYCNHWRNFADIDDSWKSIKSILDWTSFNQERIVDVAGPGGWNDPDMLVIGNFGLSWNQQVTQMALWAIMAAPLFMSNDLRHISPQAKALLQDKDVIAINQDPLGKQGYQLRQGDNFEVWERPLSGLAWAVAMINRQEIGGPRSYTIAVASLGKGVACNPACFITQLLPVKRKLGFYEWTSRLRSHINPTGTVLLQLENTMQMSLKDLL
Cytochrome P450 3A4 (Homo sapiens), sequence (P08684 whole entry, looked up): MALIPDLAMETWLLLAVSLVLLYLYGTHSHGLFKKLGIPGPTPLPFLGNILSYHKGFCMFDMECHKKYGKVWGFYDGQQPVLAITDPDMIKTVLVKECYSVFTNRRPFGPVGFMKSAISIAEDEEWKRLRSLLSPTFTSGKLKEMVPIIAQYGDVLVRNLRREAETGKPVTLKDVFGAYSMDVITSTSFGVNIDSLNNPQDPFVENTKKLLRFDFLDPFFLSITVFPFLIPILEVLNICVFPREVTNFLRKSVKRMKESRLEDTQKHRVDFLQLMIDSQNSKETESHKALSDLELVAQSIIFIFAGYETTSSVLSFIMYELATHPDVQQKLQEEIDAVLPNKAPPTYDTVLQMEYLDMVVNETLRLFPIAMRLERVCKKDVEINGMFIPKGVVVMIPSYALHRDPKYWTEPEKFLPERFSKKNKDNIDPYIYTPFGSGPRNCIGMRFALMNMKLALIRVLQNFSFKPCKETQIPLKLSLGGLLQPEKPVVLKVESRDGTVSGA
Pyruvate kinase (Leishmania mexicana), sequence (Q27686 2-499 E452W): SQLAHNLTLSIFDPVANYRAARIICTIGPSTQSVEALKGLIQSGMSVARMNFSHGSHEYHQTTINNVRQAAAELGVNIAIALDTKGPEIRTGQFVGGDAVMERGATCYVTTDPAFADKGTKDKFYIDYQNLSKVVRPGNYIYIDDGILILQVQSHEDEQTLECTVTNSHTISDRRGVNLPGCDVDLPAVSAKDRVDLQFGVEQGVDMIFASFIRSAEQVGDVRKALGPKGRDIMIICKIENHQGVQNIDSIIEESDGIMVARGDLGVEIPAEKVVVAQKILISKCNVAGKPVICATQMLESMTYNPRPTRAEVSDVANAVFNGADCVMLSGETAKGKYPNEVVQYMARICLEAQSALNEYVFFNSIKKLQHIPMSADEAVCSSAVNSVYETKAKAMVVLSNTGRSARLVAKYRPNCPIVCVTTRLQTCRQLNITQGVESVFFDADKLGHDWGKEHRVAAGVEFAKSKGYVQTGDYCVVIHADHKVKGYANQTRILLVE

COc1cc(C)cc2c(-c3c(O)cc(O)c4c3C[C@H](C)N[C@@H]4C)cc(-c3cc(-c4c(O)cc(O)c5c4C[C@H](C)N[C@@H]5C)c4cc(C)cc(OC)c4c3O)c(O)c12
activity change, negative = inhibition [1]: 6.28% [at 7.69 µM] | activity change, negative = inhibition [2]: 9.14% [at 7.69 µM] | activity, negative = inhibition [3]: 5.82% [at 7.69 µM] | Potency [4]: > 46 µM | activity change, negative = inhibition [5]: -9.73% [at 11.4 µM] | Potency [6]: inactive

O=C(NC1CCCCC1)[C@H](O)[C@@H](O)C(=O)NC1CCCCC1
activity change, negative = inhibition [1]: 8.04% | activity change, negative = inhibition [2]: 0.354% | activity, negative = inhibition [3]: 4.25% | Potency [4]: > 20.6 µM | activation [7]: 12.1%

O=c1cc(N2CCCCC2)nc2n1CCCS2
activity change, negative = inhibition [1]: -18.5% | activity change, negative = inhibition [2]: -21.5% | activity, negative = inhibition [3]: -10.2% | Potency [4]: > 20.6 µM | Potency [7]: 6.31 µM (active)

CCc1nc(NCC2CCCO2)c(C#N)c2c1COC(C)(C)C2 (stereo unspecified)
activity change, negative = inhibition [1]: -25.1% | activity change, negative = inhibition [2]: -16.2% | activity, negative = inhibition [3]: -2.2% | Potency [4]: > 20.6 µM | activation [7]: -11.3%

COC(=O)/C(C#N)=C1/SC=C(C)N1c1ccccc1
activity change, negative = inhibition [1]: 1.21% | activity change, negative = inhibition [2]: 3.89% | activity, negative = inhibition [3]: 4.42% | Potency [4]: > 20.6 µM | activation [7]: -6.52%

O=C(O)CC(NC(=O)COc1ccc(Cl)cc1Cl)C(=O)O (stereo unspecified)
activity change, negative = inhibition [1]: 7.75% | activity change, negative = inhibition [2]: 6.45% | activity, negative = inhibition [3]: 1.25% | Potency [4]: > 20.6 µM | activation [7]: 3.63%

Cn1ccnc1SCCC#N
activity change, negative = inhibition [1]: -0.27% | activity change, negative = inhibition [2]: -6.48% | activity, negative = inhibition [3]: 5.85% | Potency [4]: > 20.6 µM | activation [7]: 14%

O=C(C[N+]12CN3CN(CN(C3)C1)C2)c1ccc(-c2ccccc2)cc1
activity change, negative = inhibition [1]: 8.23% [at 7.69 µM] | activity change, negative = inhibition [2]: -2.51% [at 7.69 µM] | activity, negative = inhibition [3]: 0.439% [at 7.69 µM] | Potency [4]: > 46 µM | Potency [8]: > 9.22 µM | activity change, negative = inhibition [5]: -2.86% [at 11.4 µM] | Potency [6]: inactive | activity change, positive = activation [9]: -51.5% [at 11.4 µM]

N[C@H](Cc1ccc(F)cc1)C(=O)O
activity change, negative = inhibition [1]: 14.8% [at 38 µM] | activity change, negative = inhibition [2]: -1.52% [at 38 µM] | activity, negative = inhibition [3]: -8.01% [at 38 µM] | Potency [4]: > 46 µM | Potency [8]: > 46 µM | Potency [5]: inactive | Potency [6]: inactive | outcome [10]: inactive | Potency [11]: inactive | Potency [12]: inactive | outcome [13]: inactive | outcome [14]: inactive

Cc1cc(/C=N\O)c(C)n1-c1ccncc1
activity change, negative = inhibition [1]: 0.0567% | activity change, negative = inhibition [2]: 23.9% | activity, negative = inhibition [3]: -5.06% | Potency [4]: > 20.6 µM | activation [7]: 1.93%

O=C(C1CCCCC1)N1CCCn2c1nc1ccccc12
activity change, negative = inhibition [1]: 8.92% | activity change, negative = inhibition [2]: -19.9% | activity, negative = inhibition [3]: 4.38% | Potency [4]: > 20.6 µM | activation [7]: 6.44%

C=CC(O)Cc1c(C)n[nH]c1C (stereo unspecified)
activity change, negative = inhibition [1]: 18.3% | activity change, negative = inhibition [2]: 4.36% | activity, negative = inhibition [3]: 7.01% | Potency [4]: > 20.6 µM | activation [7]: 4.5%

CN1C(=O)c2ccc(N(C)C)cc2C1=O
activity change, negative = inhibition [1]: 1.85% | activity change, negative = inhibition [2]: -12.3% | activity, negative = inhibition [3]: 1.02% | Potency [4]: > 20.6 µM | activation [7]: 14.5%

CCOc1ccc(NC(=O)c2nn(C)cc2Br)cc1
activity change, negative = inhibition [1]: 1.01% | activity change, negative = inhibition [2]: 4.54% | activity, negative = inhibition [3]: 3.62% | Potency [4]: > 20.6 µM | activation [7]: 5.55%

CCOC(=O)c1c(N)sc2c1CCC1C(=O)N(C3CCCCC3)C(=O)C21 (stereo unspecified)
activity change, negative = inhibition [1]: -12.9% | activity change, negative = inhibition [2]: -2.94% | activity, negative = inhibition [3]: -6.61% | Potency [4]: > 20.6 µM | activation [7]: -6.89%

CCN(CC)Cc1c(O)ccc2c(C)c(CC(=O)OC)c(=O)oc12
activity change, negative = inhibition [1]: 14.2% | activity change, negative = inhibition [2]: 25.4% | activity, negative = inhibition [3]: 8.46% | Potency [4]: > 20.6 µM | Potency [7]: 10 µM (active)

CC(C)c1nc(N2CCOCC2)c(C#N)c2c1COC(C)(C)C2
activity change, negative = inhibition [1]: -19.1% | activity change, negative = inhibition [2]: -4.43% | activity, negative = inhibition [3]: 11.9% | Potency [4]: > 20.6 µM | activation [7]: -24.7%

COc1cc(C2C3C(=O)N(c4ccc(F)cc4)C(=O)C3ON2c2ccccc2)ccc1O (stereo unspecified)
activity change, negative = inhibition [1]: -17.6% | activity change, negative = inhibition [2]: 0.386% | activity, negative = inhibition [3]: -1.27% | Potency [4]: > 20.6 µM | activation [7]: -4.56%

Oc1ccccc1CNn1cnnc1
activity change, negative = inhibition [1]: -0.712% | activity change, negative = inhibition [2]: 15.6% | activity, negative = inhibition [3]: 4.83% | Potency [4]: > 20.6 µM | activation [7]: 7.68%

COC(=O)c1sc(NC(C)=O)c(C(=O)OC)c1C
activity change, negative = inhibition [1]: 2.69% | activity change, negative = inhibition [2]: 2.63% | activity, negative = inhibition [3]: 1.36% | Potency [4]: > 20.6 µM | activation [7]: 21.1%

CCCSc1nc(C)c(CC(=O)O)c(=O)[nH]1
activity change, negative = inhibition [1]: -6.75% | activity change, negative = inhibition [2]: 13% | activity, negative = inhibition [3]: -1.03% | Potency [4]: > 20.6 µM | activation [7]: 11%
